Source: the supplement of paper PMC3334620
In all, about 33,000 sequences were measured (“E-score (-0.5 to 0.5)”: median about -0.016, highest 2% from about 0.3 on). This is one part of a sample in which the highest values are shown more often than they occur.

target: T1, Yer184c (UniProt P39961); test: PBM E-score (8-mer binding enrichment) (E-score (-0.5 to 0.5)); higher = stronger / more preferred TF binding; details: protein concentration: 100 nM; construct: GST-full length
T1 sequence: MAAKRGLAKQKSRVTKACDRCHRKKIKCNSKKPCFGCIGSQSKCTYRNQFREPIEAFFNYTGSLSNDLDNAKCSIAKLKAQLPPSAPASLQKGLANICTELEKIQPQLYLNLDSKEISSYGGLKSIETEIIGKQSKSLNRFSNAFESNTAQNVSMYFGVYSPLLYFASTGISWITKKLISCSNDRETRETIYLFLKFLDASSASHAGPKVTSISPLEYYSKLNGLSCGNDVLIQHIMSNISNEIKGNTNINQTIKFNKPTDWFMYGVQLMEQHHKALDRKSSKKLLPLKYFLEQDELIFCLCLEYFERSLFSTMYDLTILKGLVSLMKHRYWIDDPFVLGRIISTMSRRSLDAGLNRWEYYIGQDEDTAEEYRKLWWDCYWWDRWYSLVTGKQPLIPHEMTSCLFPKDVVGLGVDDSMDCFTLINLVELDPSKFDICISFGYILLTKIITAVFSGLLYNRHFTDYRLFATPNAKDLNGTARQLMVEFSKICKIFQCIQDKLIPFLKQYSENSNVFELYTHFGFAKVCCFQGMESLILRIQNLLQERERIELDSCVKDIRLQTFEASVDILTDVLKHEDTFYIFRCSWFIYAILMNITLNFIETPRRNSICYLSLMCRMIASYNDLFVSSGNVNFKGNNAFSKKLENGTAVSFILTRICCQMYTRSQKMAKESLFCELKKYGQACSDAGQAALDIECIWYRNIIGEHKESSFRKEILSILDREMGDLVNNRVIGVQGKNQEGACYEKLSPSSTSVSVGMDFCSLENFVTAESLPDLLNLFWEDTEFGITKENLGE
Procedure: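 Universal 'all 10-mer' protein binding microarrays (Agilent AMADID 015681) probed with GST-tagged S. cerevisiae TFs (full-length or DBD) made by in vitro transcription/translation (PURExpress), about 100-200 nM. Bound TF was detected with fluorescent anti-GST. Each ungapped 8-mer (which stands for itself and its reverse complement) is scored by the PBM enrichment score (E-score), a modified Wilcoxon-Mann-Whitney statistic from -0.5 to +0.5, computed with the Universal PBM Analysis Suite. Scale: above 0.35 generally sequence-specific binding.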

| Sequence | PBM E-score |
| --- | --- |
| ATTCCGTG | 0.313 |
| CCGGCGTA | 0.313 |
| ATATACCC | 0.021 |
| CATATATA | 0.28 |
| ATCAGTAA | 0.166 |
| CAACCGCC | -0.042 |
| GATTGATA | 0.0572 |
| AGACCAAC | -0.108 |
| GTCTCGGA | 0.227 |
| CGGCACCC | 0.048 |
| CGAACTTC | 0.13 |
| CCCCGGCC | 0.0277 |
| GCGGAATA | 0.205 |
| CCGGCCAC | 0.24 |
| CCATAGCG | -0.124 |
| ATTCCATA | 0.147 |
| ATTTATCA | 0.258 |
| CTTGCCGA | 0.22 |
| AGCGGTGA | -0.0103 |
| AACCAAAA | 0.0925 |
| ACGGCTTC | 0.0891 |
| CCTGAAAC | 0.15 |
| CGCCCGGA | 0.264 |
| AGAATTTA | 0.121 |
| ACCGAAGT | 0.136 |

| Sequence | PBM E-score |
| --- | --- |
| AATCTTAG | 0.124 |
| TCCGCCGA | 0.316 |
| CGGATGGA | 0.207 |
| CGGCATGC | 0.272 |
| ACAGACGG | -0.11 |
| ACCGAACC | 0.0575 |
| GGCTGAAC | 0.0871 |
| AGCATTTA | 0.0356 |
| ATTATCCA | 0.0655 |
| CCACAGAG | -0.188 |
| ACGGACAA | 0.27 |
| AACAGCTG | 0.0223 |
| GCCGGACA | 0.36 |
| CACTTATC | -0.0553 |
| TCAACGGA | 0.315 |
| GATATATC | 0.266 |
| CATTTCCG | 0.3 |
| AAGGTGTA | -0.105 |
| GCCCGGGA | 0.282 |
| AGCGCCGC | 0.0842 |
| AGAAATAA | 0.19 |
| CGGACCAA | 0.343 |
| ACAGCGGA | 0.0362 |
| CGGAGTAA | 0.313 |
| CATAAAAA | 0.252 |

| Sequence | PBM E-score |
| --- | --- |
| ACGGACCG | 0.193 |
| TCCACGGA | 0.304 |
| CTTCGGTC | 0.309 |
| AATGAGAT | 0.127 |
| GTTGTACA | 0.277 |
| ATGAAGGC | -0.0969 |
| GTCTCCGA | 0.243 |
| GTCCGAGA | 0.333 |
| TATATACA | 0.164 |
| CCGGACAC | 0.286 |
| GGGCAGGA | -0.269 |
| GCGGTTGA | 0.113 |
| GGCCGAAA | 0.398 |
| AGGCGCCG | 0.207 |
| GCCGGAAA | 0.426 |
| TTGATAAA | 0.329 |
| CTCTCGGC | 0.238 |
| CGGAACCA | 0.338 |
| AAACCCGA | 0.215 |
| GGGAGTAA | 0.109 |
| GCGGAGTA | 0.0105 |
| AATGCCGT | 0.304 |
| GGAACCGA | 0.248 |
| CGATGCTA | 0.084 |
| GCTATGGA | -0.192 |

| Sequence | PBM E-score |
| --- | --- |
| CCCCGGGA | 0.119 |
| CCGCGGCC | 0.374 |
| GGGAAGCA | -0.128 |
| CCAGCCCA | -0.258 |
| CATAATAA | 0.0808 |
| GACGGCCA | -0.117 |
| CAAATCGC | -0.0704 |
| CAAGCCTG | -0.271 |
| ACCTTCAT | -0.00129 |
| AAATCCGG | 0.394 |
| TTAGCTAA | 0.0769 |
| ACATCTCC | 0.128 |
| AGTCCAGG | -0.206 |
| ATCCGGTC | 0.214 |
| CCGGACTC | 0.341 |
| AGCAGTGC | -0.185 |
| CTTCCGCA | 0.068 |
| CGGAGCCC | -0.177 |
| GATCCGGA | 0.395 |
| GTCAATAA | 0.158 |
| ATCGGAGA | 0.216 |
| GCCCTTCA | -0.0881 |
| CCGCTGCG | -0.122 |
| CCGGATTA | 0.352 |
| GTACCGGA | 0.285 |

| Sequence | PBM E-score |
| --- | --- |
| ATGCCGAC | 0.243 |
| TATCGGAA | 0.351 |
| ATTTTCGC | 0.111 |
| TCGTGTCA | -0.0881 |
| ATAAATTG | 0.254 |
| CTTCGGAA | 0.394 |
| TAATCGGA | 0.248 |
| ATCTCTAG | -0.118 |
| GAGGAGCA | -0.0781 |
| ATATGGCA | -0.15 |
| GCCGAACC | 0.323 |
| GGGCGGTA | -0.0752 |
| ATGTTCAA | 0.134 |
| ATAGAAAT | 0.318 |
| ACCCGCGA | -0.0511 |
| CCTCAACA | 0.126 |
| ATCCGGAG | 0.398 |
| CATCGGCA | 0.211 |
| AGTAACCG | 0.117 |
| AATCCGGA | 0.401 |
| ACGCGACA | -0.0168 |
| CCTCCGCA | -0.247 |
| TATGCCGA | 0.28 |
| ACCGAAAC | 0.264 |
| ATCCCGGG | 0.36 |

| Sequence | PBM E-score |
| --- | --- |
| AACCCGAA | 0.14 |
| CGCCGGAG | 0.222 |
| CGACGCCG | 0.239 |
| TAAAAGTA | 0.161 |
| CAATTTGC | -0.0817 |
| CGGCCGGC | 0.42 |
| CGTTCGGA | 0.342 |
| CTCGGCTA | 0.352 |
| ATCTTCGA | -0.0159 |
| CCGAACTA | 0.323 |
| TGTTTCAA | 0.153 |
| ATAATTAC | 0.265 |
| CCGGCTCC | 0.293 |
| CCGAAAAG | 0.31 |
| CTAAAGTC | -0.0167 |
| GAACAGCA | 0.123 |
| CGCCGGGA | 0.312 |
| TCGAAGAA | -0.0488 |
| CCGGACCC | 0.235 |
| AAGGGGTA | -0.351 |
| TCCGGCAA | 0.339 |
| GAGGGAGC | -0.277 |
| GAAGGGGA | -0.201 |
| ACCCCGGA | 0.142 |
| CTCGCCGA | 0.193 |

| Sequence | PBM E-score |
| --- | --- |
| ACTCCGTG | 0.1 |
| CTCTTCAA | -0.129 |
| AATGTTCG | 0.0469 |
| ACACTCTC | 0.0613 |
| AAGCCAAA | 0.0744 |
| GTTATAAA | 0.0949 |
| AAGTAGCC | -0.0314 |
| AGGCGGTA | -0.135 |
| CAACCGAA | 0.258 |
| CCCTTGAA | -0.0291 |
| AATTCCCG | 0.272 |
| GTTAGAGA | -0.0529 |
| CGGCCGAG | 0.372 |
| CGCCGAAC | 0.345 |
| CTTCCGAC | 0.173 |
| GTACGGAA | 0.28 |
| CCGCGCGG | 0.386 |
| CAGCTCCG | 0.222 |
| AGGATGAA | -0.0513 |
| AAGCCGGA | 0.411 |
| ATACCCAT | -0.0126 |
| ATGGCCGG | 0.215 |
